Results: the supplement of paper PMC9694430
Structures can show the parent of a compound that is named as a salt.

What was measured:
Assay in all cases: thermal shift delta Tm vs DMSO control; higher = stronger stabilization (binding)
Settings in all cases: 12.5 µM; protein concentration 2 µM
[1] = system: LOC_OS01G57100-cb003
Summary of the method: (§1)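 The melting temperature shift given here is a triplicate mean, measured against protein that received only DMSO. Melting temperatures came from Boltzmann fits of differential scanning fluorimetry data on E. coli-expressed, purified rice kinase domain constructs. Each 19.5 μl well contained 2 μM kinase, 100 mM potassium phosphate pH 7.5, 150 mM NaCl, 10% glycerol, 5 × SYPRO Orange and compound in DMSO. Plates were scanned from 25°C to 95°C at 0.05°C/s.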

[2] = system: LOC_OS01G60330-cb001
Summary of the method: as §1

[3] = system: LOC_OS01G60700-cb002
Summary of the method: as §1

[4] = system: LOC_OS01G63280-cb003
Summary of the method: as §1

[5] = system: LOC_OS01G67340-cb003
Summary of the method: as §1

[6] = system: LOC_OS01G70970-cb002
Summary of the method: as §1

[7] = system: LOC_OS02G07810-cb001
Summary of the method: as §1

[8] = system: LOC_OS02G08530-cb003
Summary of the method: as §1

[9] = system: LOC_OS02G14120-cb001
Summary of the method: as §1

[10] = system: LOC_OS02G17970-cb001
Summary of the method: as §1

[11] = system: LOC_OS02G45750-cb003
Summary of the method: as §1

[12] = system: LOC_OS02G54510-cb004
Summary of the method: as §1

[13] = system: LOC_OS03G04050-cb001
Summary of the method: as §1

[14] = system: LOC_OS03G12390-cb001
Summary of the method: as §1

[15] = system: LOC_OS03G27990-cb004
Summary of the method: as §1

[16] = system: LOC_OS03G50450-cb001
Summary of the method: as §1

[17] = system: LOC_OS03G50810-cb003
Summary of the method: as §1

[18] = system: LOC_OS04G35114-cb001
Summary of the method: as §1

[19] = system: T1, LOC_OS04G38480-cb003
T1 sequence (whole entry): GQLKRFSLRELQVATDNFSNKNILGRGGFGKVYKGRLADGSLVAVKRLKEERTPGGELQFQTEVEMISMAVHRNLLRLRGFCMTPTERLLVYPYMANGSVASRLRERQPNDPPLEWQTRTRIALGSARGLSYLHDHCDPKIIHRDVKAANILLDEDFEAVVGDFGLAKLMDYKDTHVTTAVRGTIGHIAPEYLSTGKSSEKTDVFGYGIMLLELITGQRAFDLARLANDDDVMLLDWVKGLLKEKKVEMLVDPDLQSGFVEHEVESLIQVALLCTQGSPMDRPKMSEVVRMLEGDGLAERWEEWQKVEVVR
Summary of the method: as §1

[20] = system: T2, LOC_OS04G41100-cb001
T2 sequence (whole entry): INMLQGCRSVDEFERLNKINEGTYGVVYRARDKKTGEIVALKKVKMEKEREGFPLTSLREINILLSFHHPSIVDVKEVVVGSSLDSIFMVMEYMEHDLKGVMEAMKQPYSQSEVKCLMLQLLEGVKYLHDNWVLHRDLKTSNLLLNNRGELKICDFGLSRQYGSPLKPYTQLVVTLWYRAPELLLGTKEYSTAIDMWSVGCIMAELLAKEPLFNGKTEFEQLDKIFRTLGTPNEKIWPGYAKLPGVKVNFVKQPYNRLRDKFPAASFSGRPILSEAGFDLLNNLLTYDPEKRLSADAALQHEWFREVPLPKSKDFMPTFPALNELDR
Summary of the method: as §1

`O=c1sn(-c2cccc3ccccc23)c(=O)n1Cc1ccccc1` [Tideglusib] was tested, and the “thermal shift delta Tm” value [1] was 1.25 °C, the “thermal shift delta Tm” value [2] was 0.51 °C and the “thermal shift delta Tm” value [3] was 1.08 °C. For the same compound, the “thermal shift delta Tm” value [4] was 0.25 °C, the “thermal shift delta Tm” value [5] was 0.24 °C and the “thermal shift delta Tm” value [6] was -0.22 °C. For the same compound, the “thermal shift delta Tm” value [7] was 0.81 °C, the “thermal shift delta Tm” value [8] was 0.5 °C and the “thermal shift delta Tm” value [9] was -0.01 °C. For the same compound, the “thermal shift delta Tm” value [10] was 1.3 °C, the “thermal shift delta Tm” value [11] was 0 °C and the “thermal shift delta Tm” value [12] was 0.35 °C. For the same compound, the “thermal shift delta Tm” value [13] was 0.13 °C, the “thermal shift delta Tm” value [14] was -1.57 °C and the “thermal shift delta Tm” value [15] was 0.89 °C. For the same compound, the “thermal shift delta Tm” value [16] was 0.32 °C, the “thermal shift delta Tm” value [17] was -0.5 °C and the “thermal shift delta Tm” value [18] was 2.38 °C. The “thermal shift delta Tm” value [19] was 0.78 °C and the “thermal shift delta Tm” value [20] was 0.34 °C.

`CN1CC[C@H](c2c(O)cc(O)c3c(=O)cc(-c4ccccc4Cl)oc23)[C@H](O)C1` [Flavopiridol HCl] was tested, and the “thermal shift delta Tm” value [1] was 1.91 °C, the “thermal shift delta Tm” value [2] was 1.31 °C and the “thermal shift delta Tm” value [3] was 0.43 °C. For the same compound, the “thermal shift delta Tm” value [4] was 1.03 °C, the “thermal shift delta Tm” value [5] was 0.26 °C and the “thermal shift delta Tm” value [6] was 1.67 °C. The “thermal shift delta Tm” value [7] was 1.12 °C, the “thermal shift delta Tm” value [8] was 2.13 °C and the “thermal shift delta Tm” value [9] was 2.4 °C. For the same compound, the “thermal shift delta Tm” value [10] was 0.78 °C, the “thermal shift delta Tm” value [11] was 1.65 °C and the “thermal shift delta Tm” value [12] was 0.99 °C. The “thermal shift delta Tm” value [13] was 0.18 °C, the “thermal shift delta Tm” value [14] was 2.02 °C and the “thermal shift delta Tm” value [15] was 1.25 °C. For the same compound, the “thermal shift delta Tm” value [16] was 0.4 °C, the “thermal shift delta Tm” value [17] was 0.81 °C and the “thermal shift delta Tm” value [18] was 1.99 °C. For the same compound, the “thermal shift delta Tm” value [19] was 1.82 °C and the “thermal shift delta Tm” value [20] was 0.56 °C.

`COc1ccc(S(=O)(=O)N(C(C)=O)c2ccccc2/C=C/c2cc[n+]([O-])cc2)cc1` was tested, and the “thermal shift delta Tm” value [1] was 1.85 °C, the “thermal shift delta Tm” value [2] was 0.75 °C and the “thermal shift delta Tm” value [3] was 0.63 °C. For the same compound, the “thermal shift delta Tm” value [4] was 0.55 °C, the “thermal shift delta Tm” value [5] was -0.3 °C and the “thermal shift delta Tm” value [6] was 0.2 °C. For the same compound, the “thermal shift delta Tm” value [7] was 1.33 °C, the “thermal shift delta Tm” value [8] was 0.62 °C and the “thermal shift delta Tm” value [9] was 2.16 °C. For the same compound, the “thermal shift delta Tm” value [10] was 1.01 °C, the “thermal shift delta Tm” value [11] was -0.35 °C and the “thermal shift delta Tm” value [12] was -0.24 °C. The “thermal shift delta Tm” value [13] was 0.19 °C, the “thermal shift delta Tm” value [14] was 0.13 °C and the “thermal shift delta Tm” value [15] was -0.03 °C. The “thermal shift delta Tm” value [16] was 0.17 °C, the “thermal shift delta Tm” value [17] was 0.09 °C and the “thermal shift delta Tm” value [18] was 0.01 °C. The “thermal shift delta Tm” value [19] was 0.55 °C and the “thermal shift delta Tm” value [20] was 0.61 °C.

In the case of `CCC[C@H](NC(=O)/C(C#N)=C/c1cccc(Br)n1)c1ccccc1` [Degrasyn (WP1130)], the “thermal shift delta Tm” value [1] is reported as 5.82 °C, the “thermal shift delta Tm” value [2] is reported as 0.61 °C and the “thermal shift delta Tm” value [3] is reported as 1.12 °C. The “thermal shift delta Tm” value [4] was -5.45 °C, the “thermal shift delta Tm” value [5] was -3.27 °C and the “thermal shift delta Tm” value [6] was 0.17 °C. The “thermal shift delta Tm” value [7] was 0.68 °C, the “thermal shift delta Tm” value [8] was -0.39 °C and the “thermal shift delta Tm” value [9] was -1.56 °C. For the same compound, the “thermal shift delta Tm” value [10] was 4.33 °C, the “thermal shift delta Tm” value [11] was -2.36 °C and the “thermal shift delta Tm” value [12] was -1.29 °C. The “thermal shift delta Tm” value [13] was 0.2 °C, the “thermal shift delta Tm” value [14] was -5.26 °C and the “thermal shift delta Tm” value [15] was -3.68 °C. For the same compound, the “thermal shift delta Tm” value [16] was -0.35 °C, the “thermal shift delta Tm” value [17] was -2.71 °C and the “thermal shift delta Tm” value [18] was -2.87 °C. For the same compound, the “thermal shift delta Tm” value [19] was 1.05 °C and the “thermal shift delta Tm” value [20] was -0.61 °C.

With `Cc1nc(Nc2n[nH]c3c2CN(C(=O)N[C@H](CN(C)C)c2ccccc2)C3(C)C)c2sccc2n1` the “thermal shift delta Tm” value [1] was 0.61 °C, the “thermal shift delta Tm” value [2] was -0.15 °C and the “thermal shift delta Tm” value [3] was 1.34 °C. The “thermal shift delta Tm” value [4] was 0.55 °C, the “thermal shift delta Tm” value [5] was 0.06 °C and the “thermal shift delta Tm” value [6] was 0.38 °C. For the same compound, the “thermal shift delta Tm” value [7] was 0.99 °C, the “thermal shift delta Tm” value [8] was 2.37 °C and the “thermal shift delta Tm” value [9] was 0.4 °C. For the same compound, the “thermal shift delta Tm” value [10] was 0.96 °C, the “thermal shift delta Tm” value [11] was 0.94 °C and the “thermal shift delta Tm” value [12] was 0.82 °C. For the same compound, the “thermal shift delta Tm” value [13] was 0.62 °C, the “thermal shift delta Tm” value [14] was 3.19 °C and the “thermal shift delta Tm” value [15] was 0.55 °C. For the same compound, the “thermal shift delta Tm” value [16] was 0.78 °C, the “thermal shift delta Tm” value [17] was 1.44 °C and the “thermal shift delta Tm” value [18] was 3.07 °C. For the same compound, the “thermal shift delta Tm” value [19] was 0.43 °C and the “thermal shift delta Tm” value [20] was 0.63 °C.
